According to PubChem BioAssay (NCATS):
Records with an inconclusive call do not appear. Entries that show only a call come without a potency. Values without a mark were called inactive. Active and inactive are the calls of the source. The call rests on the fitted dose curve; in most records, active means well fitted inhibition curve with a large enough effect; inconclusive means small, poorly fitted or top-dose-only effect; inactive means flat fitted curve, though single readings scatter.

Experiments:
FAB9 = test: qHTS profiling for inhibitors of Plasmodium falciparum proliferation (AID 504749); details: P. falciparum in erythrocytes, SYBR Green DNA, 72 h; series mostly up to 28.7 µM
In short: (§1)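 P. falciparum-infected erythrocytes (0.3% parasitemia, 2.5% hematocrit) incubated with compound 72 h at 37 C, 5% CO2. Parasite DNA detected by SYBR Green after lysis, overnight at room temperature; normalised to 0.29 uM artemisinin and DMSO.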

GB4 = test: as above; details: P. falciparum in erythrocytes, SYBR Green DNA, 72 h; series mostly up to 28.7 µM
In short: as §1

ICS = test: as above; details: P. falciparum in erythrocytes, SYBR Green DNA, 72 h; series mostly up to 28.7 µM
In short: as §1

P93_24 = test: as above; details: P. falciparum in erythrocytes, SYBR Green DNA, 72 h; series mostly up to 28.7 µM
In short: as §1

TAB165 = test: as above; details: P. falciparum in erythrocytes, SYBR Green DNA, 72 h; series mostly up to 28.7 µM
In short: as §1

W2 = test: as above; details: P. falciparum in erythrocytes, SYBR Green DNA, 72 h; series mostly up to 28.7 µM
In short: as §1

HEK293 = test: Cytotoxic Profiling of Annotated Libraries Using Quantitative High-Throughput Screening (AID 1296008); details: Five cell lines viability, CellTiter-Glo ATP luminescence, 48-72 h; max response: active compounds read low
In short: (§2)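 Cells exposed to compounds for 48 or 72 hr at 37 degrees Celsius. Viability read as ATP-coupled luminescence with CellTiter-Glo after 10 min at room temperature.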

ECU = test: qHTS profiling for inhibitors of Plasmodium falciparum proliferation (AID 504749); details: P. falciparum in erythrocytes, SYBR Green DNA, 72 h; series mostly up to 28.7 µM
In short: as §1

HB3 = test: as above; details: P. falciparum in erythrocytes, SYBR Green DNA, 72 h; series mostly up to 28.7 µM
In short: as §1

JCK = test: as above; details: P. falciparum in erythrocytes, SYBR Green DNA, 72 h; series mostly up to 28.7 µM
In short: as §1

P94_40 = test: as above; details: P. falciparum in erythrocytes, SYBR Green DNA, 72 h; series mostly up to 28.7 µM
In short: as §1

PAD = test: as above; details: P. falciparum in erythrocytes, SYBR Green DNA, 72 h; series mostly up to 28.7 µM
In short: as §1

PC26 = test: as above; details: P. falciparum in erythrocytes, SYBR Green DNA, 72 h; series mostly up to 28.7 µM
In short: as §1

PC49 = test: as above; details: P. falciparum in erythrocytes, SYBR Green DNA, 72 h; series mostly up to 28.7 µM
In short: as §1

PC15 = test: as above; details: P. falciparum in erythrocytes, SYBR Green DNA, 72 h; series mostly up to 28.7 µM
In short: as §1

SC27B = test: as above; details: P. falciparum in erythrocytes, SYBR Green DNA, 72 h; series mostly up to 28.7 µM
In short: as §1

TAB109 = test: as above; details: P. falciparum in erythrocytes, SYBR Green DNA, 72 h; series mostly up to 28.7 µM
In short: as §1

TAB113 = test: as above; details: P. falciparum in erythrocytes, SYBR Green DNA, 72 h; series mostly up to 28.7 µM
In short: as §1

CRL-7250 = normal cell line; test: Cytotoxic Profiling of Annotated Libraries Using Quantitative High-Throughput Screening (AID 1296008); details: Five cell lines viability, CellTiter-Glo ATP luminescence, 48-72 h; max response: active compounds read low
In short: as §2

N140 = test: qHTS profiling for inhibitors of Plasmodium falciparum proliferation (AID 504749); details: P. falciparum in erythrocytes, SYBR Green DNA, 72 h; series mostly up to 28.7 µM
In short: as §1
Further: nearly all actives have a fitted effect of over 60% in size.
Potency means the concentration at half of the fitted maximal effect.

SMILES: CCN(CC)CCOc1ccc(C(O)(Cc2ccc(Cl)cc2)c2ccc(C)cc2)cc1 (stereo not drawn)
- Potency (FAB9): inactive
- Potency (GB4): 13.5 µM (active)
- Potency (ICS): 8.91 µM (active)
- Potency (P93_24): 8.91 µM (active)
- Potency (TAB165): 10 µM (active)
- Potency (W2): 6.01 µM (active)
- Potency (HEK293): 9.44 µM (active)

SMILES: CCCCCCCCCCCCCCCC[N+](C)(C)CCN(Cc1ccc(OC)cc1)c1ncccn1
- Potency (ECU): 1.12 µM (active)
- Potency (FAB9): inactive
- Potency (HB3): inactive
- Potency (JCK): inactive
- Potency (P94_40): inactive
- Potency (PAD): inactive
- Potency (PC26): inactive
- Potency (PC49): inactive
- Potency (HEK293): 9.44 µM (active)

SMILES: C[C@@H]1C[C@H]2[C@@H]3CCC4=CC(=O)C=C[C@]4(C)[C@@]3(F)[C@@H](O)C[C@]2(C)[C@H]1C(=O)CO
- Potency (ECU): inactive
- Potency (FAB9): inactive
- Potency (JCK): inactive
- Potency (P94_40): inactive
- Potency (PC15): inactive
- Potency (PC49): inactive
- Potency (SC27B): inactive
- Potency (TAB109): inactive
- Potency (TAB113): inactive
- max response (CRL-7250): -8.13%

SMILES: C[C@H]1[C@H](NC(=O)/C(=N/OC(C)(C)C(=O)O)c2csc(N)n2)C(=O)N1S(=O)(=O)O (stereo in doubt)
- Potency (ECU): inactive
- Potency (FAB9): inactive
- Potency (GB4): inactive
- Potency (HB3): inactive
- Potency (ICS): inactive
- Potency (JCK): inactive
- Potency (N140): inactive
- Potency (P93_24): inactive
- Potency (P94_40): inactive
- Potency (PAD): inactive
- Potency (PC15): inactive
- Potency (PC26): inactive
- Potency (PC49): inactive
- Potency (SC27B): inactive
- Potency (TAB109): inactive
- Potency (TAB113): inactive
- Potency (TAB165): inactive
- Potency (W2): inactive

SMILES: C[N+]1(CCCCC[N+]2(C)CCCC2)CCCC1
- Potency (ECU): inactive
- Potency (FAB9): inactive
- Potency (GB4): inactive
- Potency (HB3): inactive
- Potency (ICS): inactive
- Potency (JCK): inactive
- Potency (N140): inactive
- Potency (P93_24): inactive
- Potency (P94_40): inactive
- Potency (PAD): inactive
- Potency (PC15): inactive
- Potency (PC26): inactive
- Potency (PC49): inactive
- Potency (SC27B): inactive
- Potency (TAB109): inactive
- Potency (TAB113): inactive
- Potency (TAB165): inactive
- Potency (W2): inactive

SMILES: NCCC(O)(P(=O)(O)O)P(=O)(O)O
- Potency (ECU): inactive
- Potency (FAB9): inactive
- Potency (GB4): inactive
- Potency (HB3): inactive
- Potency (ICS): inactive
- Potency (JCK): inactive
- Potency (N140): inactive
- Potency (P93_24): inactive
- Potency (P94_40): inactive
- Potency (PAD): inactive
- Potency (PC15): inactive
- Potency (PC26): inactive
- Potency (PC49): inactive
- Potency (SC27B): inactive
- Potency (TAB109): inactive
- Potency (TAB113): inactive
- Potency (TAB165): inactive
- Potency (W2): inactive

SMILES: Cc1c(F)c(N2CCNC(C)C2)cc2c1c(=O)c(C(=O)O)cn2C1CC1 (stereo not drawn)
- Potency (ECU): inactive
- Potency (FAB9): inactive
- Potency (GB4): inactive
- Potency (HB3): inactive
- Potency (ICS): inactive
- Potency (JCK): inactive
- Potency (N140): inactive
- Potency (P93_24): inactive
- Potency (P94_40): inactive
- Potency (PAD): inactive
- Potency (PC15): inactive
- Potency (PC26): inactive
- Potency (PC49): inactive
- Potency (SC27B): inactive
- Potency (TAB109): inactive
- Potency (TAB113): inactive
- Potency (TAB165): inactive
- Potency (W2): inactive

SMILES: O=S1(=O)c2cccc3cccc(c23)N1CCCN1CCN(c2ccc(F)cc2)CC1
- Potency (ECU): inactive
- Potency (FAB9): inactive
- Potency (GB4): inactive
- Potency (HB3): inactive
- Potency (JCK): inactive
- Potency (N140): inactive
- Potency (P93_24): inactive
- Potency (PAD): inactive
- Potency (PC15): inactive
- Potency (PC49): inactive
- Potency (SC27B): inactive
- Potency (TAB109): inactive
- Potency (TAB113): inactive
- Potency (TAB165): inactive
- Potency (W2): inactive
